Assay outcomes (PubChem)
KDM5B inh: blocks human KDM5B histone demethylase activity. Q9UGL1. KDM5B demethylase, FDH-coupled NADH fluorescence (FDH is formaldehyde dehydrogenase). Potency, µM (series often up to 57.7 µM), hits mostly inhibitors. 220,000 tested, 2.6% active. AID 1347165; active = well fitted inhibition curve with a large enough effect; note: 0% is about no effect; nearly all actives have a fitted effect of over 70% in size
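Coupled FDH/NAD⁺ fluorescence readout. KDM5BΔAP 200 nM final; compound titration, 10 min RT preincubation; substrate mix 12.5 µM H3K4me3, 25 µM 2-OG, 50 µM Fe(II), 100 µM ascorbate, 0.25 mM NAD⁺, 0.25 U/mL FDH; ΔRFU over 30 min.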
The depositor's hits bear a star; i = inactive; [ ] = another dose, or the depositor's remark. The full list was thinned out, with hits kept by preference. Potency is the fitted concentration of half-maximal effect.

SMILES | KDM5B inh
O=c1[nH]c(CN2CCCn3nc(CO)cc3C2)nc2ccsc12 | i
COc1ccc(CN2C(=O)CO[C@H]3CN(S(=O)(=O)c4ccccc4)C[C@H]32)cc1 | i
CCN(CC)C(=O)[C@@H]1C[C@@H](NC(=O)c2ccn(CC)c(=O)c2)CN1C(C)=O | 28µM*
CC1=NS(=O)(=O)N(C)C=C1C(=O)OCc1nc(-c2ccccc2Cl)no1 | i
Cn1c(=O)c2cc(C(=O)N3CCN(c4cccc(C(F)(F)F)c4)CC3)sc2c2ccccc21 | i
CN1CC(=O)N(c2ccccc2F)Cc2c(NCCCc3ccccc3)ncnc21 | i
COc1cncc(NC(=O)C2=NO[C@@H]3CN(Cc4ccc(F)c(Cl)c4)C[C@H]23)c1 | i
Cc1cc(Cl)ccc1-c1ccc(C=O)cc1 | 79µM*
Cc1coc2cc3o/c(=N/O)c4c(c3cc12)CCC4 | i
COCCCNC(=O)c1cnc2c(c1)N(C(=O)Cc1cn(C)c3ccccc13)CCC2 | i
O=C(c1ccccc1Cl)N1CCC(c2n[nH]c(=O)n2-c2ccccc2)CC1 | i
O=C(Cc1c(F)cccc1Cl)N1C[C@@H](CO)[C@H](c2ccccn2)C1 | i
CN(C)C(=O)N1CCN(c2ccc(Cl)nn2)C(=O)C1 | i
O=C(COC(=O)c1ccc2ccccc2n1)Nc1ccc(F)c(F)c1F | i
O=C(CC1C(=O)NCCN1Cc1ccc(-c2ccccc2)cc1)NCc1ccco1 (centres undefined) | 25µM*
O=C(C1CCc2ncc(-c3ccsc3)n2C1)N1CCN(c2ccccn2)CC1 (centres undefined) | 25µM*
O=C(Cc1ccc(-n2cnnn2)cc1)NC1CCOC2(CCOCC2)C1 (centres undefined) | i
O=C(NC1CC(c2cc(NCCO)ncn2)C1)c1cc2ccccc2[nH]1 (centres undefined) | 28µM*
CC(=O)c1ccc(NC(=O)CN2C(=O)NC3(CCC(C(C)(C)C)CC3)C2=O)cc1 (centres undefined) | i
CCC1CN(Cc2cccc(C)n2)CCC(=O)N1Cc1ccccc1 (centres undefined) | i
CCNC(=O)N[C@H]1CO[C@H]2[C@@H]1OC[C@@H]2Nc1nccc(-c2ccc(-c3ccccc3)cc2)n1 | i
Cc1noc(-c2ccco2)c1C(=O)NCc1cccc(Cl)c1 | i
COc1cccc(CN2CCc3nc(C)nc(-c4ccc(O)cc4)c3C2)c1 | i
S=C(Cc1ccc(-c2ccccc2)cc1)N1CCOCC1 | i
O=C(Cc1ccccc1)N1CCN(c2cc(-c3ccccc3)[nH]n2)CC1 | i
SMILES | KDM5B inh
O=Cc1ccccc1-c1cccc(Cl)c1 | i
Cc1ccc(Cl)cc1-n1nc(-c2c(C)nc3scc(CC(=O)NCC(C)C)n3c2=O)cc1C | 22µM*
CC(C)(C)c1nnc2n1C(C(=O)NCCc1ccc(Cl)cc1)CC2 (centres undefined) | i
Cc1noc(C)c1[S+](=O)([O-])N1CCC2(C1)N=C(c1cccnc1)C(=O)N2 (centres undefined) | i
O=C(C1CCCC1)N1CC2(CCCN(Cc3cccnc3)C2)Cc2ccccc21 (centres undefined) | i
CCCC(=O)Nc1ccc(-c2csc(N/N=C\c3ccncc3)n2)cc1 | i
CC(C)CN1C(=O)N2Cc3ccccc3C2CS1(=O)=O (centres undefined) | i
CC(=O)Nc1cccc(-c2nc(N3CCOCC3)cc3c2CN(Cc2cnn(C)c2)C3=O)c1 | 28µM*
Cc1cc(-c2ccc(C)c(S(=O)(=O)NCC3CCN(Cc4ccc(F)cc4)CC3)c2)on1 | i
CCc1ccc(NC(=O)c2cc3ccccn3n2)cc1 | i[11.5 µM]
Cc1c(NS(=O)(=O)c2cc([N+](=O)[O-])ccc2Cl)c(=O)n(-c2ccccc2)n1C | i
CCn1c2c(c(=O)n1-c1ccccc1)CCN(C(=O)CCc1cccnc1)C2 | i
O=C1CCCN1CCCNc1ncccc1[N+](=O)[O-] | i
CCCC(C)N1CC2(CCN(C(=O)c3cnn4ccccc34)CC2)OC1=O (centres undefined) | 28µM*
O=C(c1cccc(Cl)c1)N1CCC(c2nn(-c3ccc(F)cc3)c(=O)[nH]2)CC1 | i
CCCS(=O)(=O)N1C[C@@H](Oc2cccnc2)C[C@@H]1C(=O)NCCOC | i
O=C(NCc1nnc2c(-c3nc(C4CC4)no3)cccn12)c1cccc(Cl)c1 | 28µM*
Cc1cc(C(=O)NC2CCCc3ccccc32)cs1 (centres undefined) | i
CN(C)C(=O)c1ccc2nccn2c1 | 126µM*
O=C(c1ccccc1Cl)N1CCC2(CC1)Cc1ccccc1NC2=O | i
Fc1ccccc1CN1CCCC2(CCN(c3cnccn3)C2)C1 (centres undefined) | 32µM*
O=C1[C@@H]2C[C@@H](CN2Cc2ccccn2)Oc2ccccc2N1Cc1ccccc1 | i
O=C(Cc1c[nH]c2ccccc12)OCc1ccc(Cl)c(Cl)c1 | i
Cc1ccccc1C(=O)OCCCN(C)C | i
Cc1ccc(C2Cn3nnc(C(=O)N4CCC(C(=O)NC(C)c5ccccc5)CC4)c3CO2)cc1 (centres undefined) | i
SMILES | KDM5B inh
COc1cc(NC(=O)c2cc3n(n2)CC(c2ccc4c(c2)OCO4)OC3)c(OC)cc1Cl (centres undefined) | i
CN1CC(=O)N(c2ccccc2F)Cc2c1ncnc2N1CCOCC1 | i
Cc1ccccc1OCC(=O)OCC(=O)Nc1ccc(Cl)cn1 | i
CC(=O)NC[C@H]1O[C@@H](CC(=O)N(C)Cc2ccccc2)[C@H](O)[C@@H]1O | i
O=C(Nc1ccccc1)N(Cc1cccc(O)c1)C1CCC(O)CC1 (centres undefined) | i
CCNC(=O)c1cc2c(s1)CCC(C(C)(C)C)C2 (centres undefined) | i
COC(=O)C1=C(N)N(c2cccc(C)c2)C2=C(C(=O)CCC2)C1c1ccc2c(c1)OCO2 (centres undefined) | i
O=C(CN1Cc2nc(-c3ccsc3)ccc2OCC1=O)N1CCCC1 | i
Cc1noc(C)c1-c1cc2c(c(-c3ccccc3)c1)C(=O)N(C)C2 | i
O=C(COc1ccccc1)N1CCNc2cnc(Nc3cccc(F)c3)nc2C1 | 35µM*
CNC(=O)c1cc2cc(-c3c(C)noc3C)nc(-c3ccccc3C)c2o1 | 35µM*
CCc1nc2ccc(C(=O)NCc3cccs3)cc2nc1CC | i
CCCNC(=O)CCNS(=O)(=O)c1cccc(C(C)=O)c1 | i
Cn1nccc1CN1CCC2(CC1)CNC(=O)c1ccccc1O2 | i
